Measured values from PubChem BioAssay (NCI).
Compounds without any hit were thinned out: in the full panel of roughly 83,000, 20% have a hit.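 Method: cells in 96-well plates; compound added at one concentration; 48 h incubation; percent growth measured; values under 10 scored active.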 A number with no mark means an inactive call. Activity calls are given as the source filed them.

These molecules were tested on BT-549 breast (assay: NCI-60 one-dose screen, 48 h (100 = growth as untreated, 0 = no growth, -100 = all killed)). Details: 10 µM.

SMILES | growth
O=C(COc1ccc(-c2nc3ccccc3[nH]2)cc1)N=Nc1c(O)[nH]c2ccccc12 | 106%
C[C@]12CC[C@H]3[C@@H](CC=C4C[C@@H](O)CC[C@@]43C)[C@@H]1CC[C@@H]2C(=O)C/C=N/O | 90.2%
COc1ccc(N2CCN(c3nc(-c4ccccc4)c(C#N)c(=O)[nH]3)CC2)cc1 | 93.6%
CCCCCCCCCCCC(=O)NCCCN(C)C | 70.5%
COc1cccc(-c2nnc(COc3ccc(-c4nc5ccccc5[nH]4)cc3OC)o2)c1 | 81.7%
N/C(=N\O)c1cn(C2OC(CO)C(O)C2O)c2ncnc(N)c12 (stereo unspecified) | 14%
Nc1ccc(C2=CC(c3ccc(Cl)cc3)N3C=CSC3=N2)cc1 (stereo unspecified) | -50.7% (active)
O=[N+]([O-])c1cc2ncccc2c2ncccc12 | 89.6%
O=C(CCc1ccccc1)N1CCN(C(=O)CCc2ccccc2)CC1 | 105%
COc1ccc(CCc2nc3cc(-c4c(C)noc4C)ccc3n2CCN2CCOCC2)cc1 | 81.4%
CCOC(=O)C(=O)Cc1cccnn1 | 101%
FC(F)(F)c1ccc(-c2nc(-c3nc4cc(Cl)c(Cl)cc4[nH]3)c3ccccn23)cc1 | 88.2%
COc1cc(CSc2nc3ccc(C)cc3c(=O)n2-c2ccccc2)cc(OC)c1OC | 19.6%
CC(C)C[C@H](NC(=O)Cn1ccc2ccccc2c1=O)B(O)O | 58.4%
CCCCC(=O)N(c1ccc(Nc2c3ccccc3nc3cc([N+](=O)[O-])ccc23)cc1)S(C)(=O)=O | 86.3%
N#Cc1ncc(-c2cc(F)ccc2F)c(NC2CCCCCC2)n1 | 76.2%
Cc1nnc2c3nnc(-c4ccc(Cl)cc4)n3c3ccccc3n12 | 91.5%
O=CNc1c(Cl)cc2c(c1Cl)Cc1cc([N+](=O)[O-])ccc1-2 | 95.8%
O=C(Nc1ccc(OS(=O)(=O)Cc2ccccc2)cc1)C12CC3CC(CC(C3)C1)C2 | 71.2%

SMILES | growth
COc1cc(CSc2nc3ccc(C)cc3c(=O)n2Cc2ccccc2)cc(OC)c1OC | 34.8%
CC(=O)[C@H]1CC[C@H]2[C@@H]3CC[C@@H]4CC=C(C=O)C[C@]4(C)[C@H]3CC[C@]12C | 85.8%
O=[N+]([O-])c1ccc(Br)o1 | 97%
CCc1nn2c(-c3cc(OC)c(OC)c(OC)c3)c(-c3cc(OC)c(OC)c(OC)c3)nc2s1 | 89.6%
N#Cc1c2c([nH]c(=O)c1C(N)=O)CCCCC2 | 100%
COC(=O)[C@]12CC[C@@H](C)[C@H](C)[C@@H]1C1=CC[C@@H]3[C@@]4(C)CC(=O)[C@H](O)[C@@]5(C)COC(=C45)C[C@@]3(C)[C@]1(C)CC2 | -61.7% (active)
C=CCNCCCN1C(=O)c2ccc3c4c(ccc(c24)C1=O)C(=O)N(CCCNCC=C)C3=O | -82% (active)
COc1ccc(Cn2cc3c(c2-c2cc(OC)c(OC)c(OC)c2)CCc2cnoc2-3)cc1N | 26.3%
Cc1ccc2nc(-c3ccc(OCC(=O)N=Nc4c(O)[nH]c5ccccc45)cc3)[nH]c2c1 | 109%
COc1cc(OC)cc(-c2n/c(=C\c3c(O)[nH]c4ccc(OC)cc34)cc3c2=Nc2ccccc2-3)c1 | 92.3%
O=c1ccc2nc(-c3ccccc3)nn(-c3ccccc3)c-2c1 | 90.2%
NS(=O)(=O)c1ccc(N2N=C(c3ccc(-c4ccccc4)cc3)CC2c2ccc(Cl)cc2)cc1 (stereo unspecified) | 116%
O=C(NC1CCCC1)c1ccc(N2CCC(NCc3cccc(C(F)(F)F)c3)CC2)cc1 | 89.3%
COc1cc(OC)cc(-c2ccc(-c3ccc(C(=N)N)cn3)o2)c1 | -3.57% (active)
COc1ccc(-c2oncc2-c2cc(OC)c3c(c2)OCO3)cc1 | 2.88% (active)
COc1cc2ccnc(C=O)c2cc1OC | 56.3%
N#Cc1ccc(-n2cnc(NC(=O)[C@H]3CCN(C#N)C3)c2)cc1 | 18.5%
Oc1ccccc1-c1nnc(Cn2c(Cc3cccc4ccccc34)nc3ccccc32)o1 | 101%
Fc1ccc(Nc2ccnc(N3CCN(c4ccnc5cc(Cl)ccc45)CC3)n2)cc1 | 75.1%

The molecules below were run on MDA-MB-435 melanoma in the same assay as above. Details: 10 µM.

SMILES | growth
O=C(COc1ccc(-c2nc3ccccc3[nH]2)cc1)N=Nc1c(O)[nH]c2ccccc12 | 69.8%
C[C@]12CC[C@H]3[C@@H](CC=C4C[C@@H](O)CC[C@@]43C)[C@@H]1CC[C@@H]2C(=O)C/C=N/O | 97.1%
COc1ccc(N2CCN(c3nc(-c4ccccc4)c(C#N)c(=O)[nH]3)CC2)cc1 | 111%
CCCCCCCCCCCC(=O)NCCCN(C)C | 94.5%
COc1cccc(-c2nnc(COc3ccc(-c4nc5ccccc5[nH]4)cc3OC)o2)c1 | 94.9%
N/C(=N\O)c1cn(C2OC(CO)C(O)C2O)c2ncnc(N)c12 (stereo unspecified) | -73.1% (active)
Nc1ccc(C2=CC(c3ccc(Cl)cc3)N3C=CSC3=N2)cc1 (stereo unspecified) | -65.7% (active)
O=[N+]([O-])c1cc2ncccc2c2ncccc12 | 61.9%
O=C(CCc1ccccc1)N1CCN(C(=O)CCc2ccccc2)CC1 | 106%
COc1ccc(CCc2nc3cc(-c4c(C)noc4C)ccc3n2CCN2CCOCC2)cc1 | 26.1%
CCOC(=O)C(=O)Cc1cccnn1 | 111%
FC(F)(F)c1ccc(-c2nc(-c3nc4cc(Cl)c(Cl)cc4[nH]3)c3ccccn23)cc1 | 73.4%
COc1cc(CSc2nc3ccc(C)cc3c(=O)n2-c2ccccc2)cc(OC)c1OC | -20% (active)
CC(C)C[C@H](NC(=O)Cn1ccc2ccccc2c1=O)B(O)O | 3.38% (active)
CCCCC(=O)N(c1ccc(Nc2c3ccccc3nc3cc([N+](=O)[O-])ccc23)cc1)S(C)(=O)=O | 96.8%
N#Cc1ncc(-c2cc(F)ccc2F)c(NC2CCCCCC2)n1 | 93.6%
Cc1nnc2c3nnc(-c4ccc(Cl)cc4)n3c3ccccc3n12 | 94.9%
O=CNc1c(Cl)cc2c(c1Cl)Cc1cc([N+](=O)[O-])ccc1-2 | 2.37% (active)
O=C(Nc1ccc(OS(=O)(=O)Cc2ccccc2)cc1)C12CC3CC(CC(C3)C1)C2 | 97.9%

SMILES | growth
COc1cc(CSc2nc3ccc(C)cc3c(=O)n2Cc2ccccc2)cc(OC)c1OC | -5.84% (active)
CC(=O)[C@H]1CC[C@H]2[C@@H]3CC[C@@H]4CC=C(C=O)C[C@]4(C)[C@H]3CC[C@]12C | 97.3%
O=[N+]([O-])c1ccc(Br)o1 | 109%
CCc1nn2c(-c3cc(OC)c(OC)c(OC)c3)c(-c3cc(OC)c(OC)c(OC)c3)nc2s1 | 83.4%
N#Cc1c2c([nH]c(=O)c1C(N)=O)CCCCC2 | 108%
COC(=O)[C@]12CC[C@@H](C)[C@H](C)[C@@H]1C1=CC[C@@H]3[C@@]4(C)CC(=O)[C@H](O)[C@@]5(C)COC(=C45)C[C@@]3(C)[C@]1(C)CC2 | -27.6% (active)
C=CCNCCCN1C(=O)c2ccc3c4c(ccc(c24)C1=O)C(=O)N(CCCNCC=C)C3=O | -79% (active)
COc1ccc(Cn2cc3c(c2-c2cc(OC)c(OC)c(OC)c2)CCc2cnoc2-3)cc1N | -37% (active)
Cc1ccc2nc(-c3ccc(OCC(=O)N=Nc4c(O)[nH]c5ccccc45)cc3)[nH]c2c1 | 64.3%
COc1cc(OC)cc(-c2n/c(=C\c3c(O)[nH]c4ccc(OC)cc34)cc3c2=Nc2ccccc2-3)c1 | 67.2%
O=c1ccc2nc(-c3ccccc3)nn(-c3ccccc3)c-2c1 | 24.7%
NS(=O)(=O)c1ccc(N2N=C(c3ccc(-c4ccccc4)cc3)CC2c2ccc(Cl)cc2)cc1 (stereo unspecified) | 77.4%
O=C(NC1CCCC1)c1ccc(N2CCC(NCc3cccc(C(F)(F)F)c3)CC2)cc1 | 105%
COc1cc(OC)cc(-c2ccc(-c3ccc(C(=N)N)cn3)o2)c1 | -63.6% (active)
COc1ccc(-c2oncc2-c2cc(OC)c3c(c2)OCO3)cc1 | -35.5% (active)
COc1cc2ccnc(C=O)c2cc1OC | 31.1%
N#Cc1ccc(-n2cnc(NC(=O)[C@H]3CCN(C#N)C3)c2)cc1 | 16.2%
Oc1ccccc1-c1nnc(Cn2c(Cc3cccc4ccccc34)nc3ccccc32)o1 | 111%
Fc1ccc(Nc2ccnc(N3CCN(c4ccnc5cc(Cl)ccc45)CC3)n2)cc1 | 48.6%
